Measurements published in the OligoGym collection.
Further: reference of the scale not given here.

What follows are sequences tested against C1orf114 (assay: pooled miR-30 sensor sort-seq; sequence = guide strand). Conditions: shRNA.
Work on TTCTTGATTCTGTAGAAGCTTG yielded a sensor-assay potency score (higher = more potent) of -0.732. Work on TTTTCCATCTCTCTCTACCAGT yielded a sensor-assay potency score (higher = more potent) of -0.549. In the case of TTTGTAGTTCTTTCTGTCGAGG, the sensor-assay potency score (higher = more potent) is reported as -0.841. TACTATGTCATTCTCTCTCTTT was tested, and the sensor-assay potency score (higher = more potent) was -0.145. Sequence TAGTAGTGTCTTCTAGTGGAGG has a sensor-assay potency score (higher = more potent) of -0.965. TTCTTTCATCTGCTCTTCGTGC showed a sensor-assay potency score (higher = more potent) of -0.834. For TTCTCCATAATATATCTCCTTA, the sensor-assay potency score (higher = more potent) was -0.58. TTGGTTAATATTCTCTTCCTTC gave a sensor-assay potency score (higher = more potent) of -0.217. TTCTAGTGGAGGAACTTCCAAA gave a sensor-assay potency score (higher = more potent) of -0.899. TTAGCTTCTAGTCGGAGCTGTC gave a sensor-assay potency score (higher = more potent) of -0.331. TTTTCTTTTGCAACCACGCTTT gave a sensor-assay potency score (higher = more potent) of -0.00106. In the case of TTCTTGTCCAAAATCATTGGAA, the sensor-assay potency score (higher = more potent) is reported as -0.446.

What follows are sequences tested against C1orf115 in the same assay as above. Conditions: shRNA.
Sequence TTGAGGAATAAACAGCTCCTTA has a sensor-assay potency score (higher = more potent) of -1.12. In the case of TTCTGCTGCACACCCACACTGC, the sensor-assay potency score (higher = more potent) is reported as -0.976. TTCAAGTCTGAGATGCTCCAGG gave a sensor-assay potency score (higher = more potent) of 0.617. Sequence TCGTCCGCCGCGCTCGTCCCGC has a sensor-assay potency score (higher = more potent) of -1.58. TTGCAGGCCGATGACCACGTAG showed a sensor-assay potency score (higher = more potent) of -1.3. Work on TTCCTCCGGTACCTCTTCCTGG yielded a sensor-assay potency score (higher = more potent) of -1.14. Work on TACTTCTTCAGCTTCCTCCGGT yielded a sensor-assay potency score (higher = more potent) of 0.808.
